# Laboratory results from ChEMBL document CHEMBL3988442, “University of Dundee, Small-Polar-MMV Screening Library” (2021).
# For some of these results: Measured potencies and affinities stand elsewhere.
# What was measured:
# Set-up in all cases: scale not given: direction of the effect not stated beside the values
# [1] = target: Protein translocase subunit SecA (Escherichia coli (strain K12)) (UniProt P10408); assay: Assay to Identify E. coli SecA ATPase Inhibitors; format: functional; conditions: 30 µM
# [2] = target: T1, Ubiquitin-activating enzyme e1, putative (Leishmania donovani (strain BPK282A1)) (UniProt E9BSI1); assay: Leishmania donovani Ubiquitin Activating Enzyme (LdE1); format: functional; conditions: 30 µM
# T1 sequence (whole entry): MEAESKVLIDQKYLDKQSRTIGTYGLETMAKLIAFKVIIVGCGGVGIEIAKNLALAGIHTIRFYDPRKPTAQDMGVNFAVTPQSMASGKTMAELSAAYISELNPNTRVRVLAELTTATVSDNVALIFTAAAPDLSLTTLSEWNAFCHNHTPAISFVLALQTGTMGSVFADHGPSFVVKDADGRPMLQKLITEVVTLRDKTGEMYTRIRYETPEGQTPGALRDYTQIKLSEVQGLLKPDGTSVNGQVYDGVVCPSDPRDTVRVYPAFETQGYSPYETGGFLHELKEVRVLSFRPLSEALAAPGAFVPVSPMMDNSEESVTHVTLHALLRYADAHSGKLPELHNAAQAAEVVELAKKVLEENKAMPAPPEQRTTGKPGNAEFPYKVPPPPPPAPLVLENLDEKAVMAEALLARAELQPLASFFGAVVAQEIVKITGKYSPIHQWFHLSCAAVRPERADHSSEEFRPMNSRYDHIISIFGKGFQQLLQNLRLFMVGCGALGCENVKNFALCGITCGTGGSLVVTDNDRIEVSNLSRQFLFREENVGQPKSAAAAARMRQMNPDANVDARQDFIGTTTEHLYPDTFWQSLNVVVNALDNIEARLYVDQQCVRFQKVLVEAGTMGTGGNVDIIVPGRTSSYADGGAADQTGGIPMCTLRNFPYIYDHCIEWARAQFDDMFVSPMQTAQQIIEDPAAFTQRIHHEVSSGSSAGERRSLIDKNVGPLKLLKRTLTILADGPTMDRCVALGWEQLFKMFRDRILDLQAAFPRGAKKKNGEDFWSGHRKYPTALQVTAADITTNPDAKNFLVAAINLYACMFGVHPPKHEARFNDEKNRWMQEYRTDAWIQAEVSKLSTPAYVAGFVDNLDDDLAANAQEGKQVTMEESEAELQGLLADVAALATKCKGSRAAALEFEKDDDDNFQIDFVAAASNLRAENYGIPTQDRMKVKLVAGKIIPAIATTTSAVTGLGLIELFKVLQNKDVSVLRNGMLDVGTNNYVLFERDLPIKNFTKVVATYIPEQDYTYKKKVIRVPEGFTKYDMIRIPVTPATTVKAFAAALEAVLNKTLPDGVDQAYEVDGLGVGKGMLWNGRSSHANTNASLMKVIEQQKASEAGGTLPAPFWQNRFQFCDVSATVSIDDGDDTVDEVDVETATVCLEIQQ
# [3] = target: AMP-activated protein kinase, AMPK (Homo sapiens) (UniProt P54646+O43741+P54619+Q9UGJ0+Q9Y478+Q13131+Q9UGI9); assay: AMP-dependent Kinase enzyme assay. An in vitro enzyme assay that detects ADP turnover that is directly proportional to AMPK activity. This uses naive AMPK that is activated during the assay with MK-8722; format: functional; conditions: 30 µM
# [4] = target: Sialic acid-binding Ig-like lectin 9 (Homo sapiens) (UniProt Q9Y336); assay: Hs-Siglec9 ALPHAscreen SOP 20170721; conditions: 10 µM
# Trypanosoma cruzi = assay: Trypanosoma cruzi phosphomannomutase and mannose-1-phosphate guanylyltransferase assay; format: functional; conditions: 10 µM
# [5] = target: T2, Arginase-2, mitochondrial (Homo sapiens) (UniProt P78540); assay: in vitro enzyme assay to detect the production of urea directly proportional to the activity of Arginase II; format: functional; conditions: 33.3 µM; also: in the data most compounds retested in dose-response had high values
# T2 sequence (whole entry): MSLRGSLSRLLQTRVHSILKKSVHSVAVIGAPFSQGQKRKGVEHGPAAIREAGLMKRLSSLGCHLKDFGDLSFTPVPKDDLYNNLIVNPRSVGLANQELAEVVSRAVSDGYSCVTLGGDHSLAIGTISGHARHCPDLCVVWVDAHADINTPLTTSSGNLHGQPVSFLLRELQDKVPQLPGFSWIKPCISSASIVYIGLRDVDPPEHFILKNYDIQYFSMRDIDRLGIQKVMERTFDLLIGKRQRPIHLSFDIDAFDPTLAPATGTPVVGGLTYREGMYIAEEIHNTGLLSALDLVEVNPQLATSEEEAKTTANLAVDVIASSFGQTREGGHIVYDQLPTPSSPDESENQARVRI
# [6] = target: T3, Proteasome subunit beta (Trypanosoma cruzi) (UniProt O96673); assay: Trypanosoma cruzi proteasome chymotrypsin-like activity (TcProtChymo) assay.; also: in the data most compounds retested in dose-response had high values; format: functional; conditions: 9.37 µM
# T3 sequence (whole entry): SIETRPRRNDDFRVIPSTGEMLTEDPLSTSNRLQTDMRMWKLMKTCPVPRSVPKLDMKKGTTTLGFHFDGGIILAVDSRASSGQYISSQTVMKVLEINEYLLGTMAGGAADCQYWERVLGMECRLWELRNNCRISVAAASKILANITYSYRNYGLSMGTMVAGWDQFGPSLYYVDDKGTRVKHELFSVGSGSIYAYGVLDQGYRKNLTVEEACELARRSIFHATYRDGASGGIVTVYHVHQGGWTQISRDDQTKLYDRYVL
# Homo sapiens = organism: Homo sapiens; assay: To identify inhibition of the IFN signalling (Jak-Stat) pathway via expression of an eGFP reporter gene under the control of an IFN-stimulated response element (ISRE) containing MxA promoter.; format: functional; conditions: 30 µM
# [7] = target: T4, Tyrosyl-tRNA synthetase, putative (Trypanosoma cruzi (strain CL Brener)) (UniProt Q4DSP6); assay: Trypanosoma cruzi tyrosyl tRNA synthetase (TcYRS) _High Tyrosine SOP; format: functional; conditions: 30 µM; also: in the data most compounds retested in dose-response had high values
# T4 sequence (whole entry): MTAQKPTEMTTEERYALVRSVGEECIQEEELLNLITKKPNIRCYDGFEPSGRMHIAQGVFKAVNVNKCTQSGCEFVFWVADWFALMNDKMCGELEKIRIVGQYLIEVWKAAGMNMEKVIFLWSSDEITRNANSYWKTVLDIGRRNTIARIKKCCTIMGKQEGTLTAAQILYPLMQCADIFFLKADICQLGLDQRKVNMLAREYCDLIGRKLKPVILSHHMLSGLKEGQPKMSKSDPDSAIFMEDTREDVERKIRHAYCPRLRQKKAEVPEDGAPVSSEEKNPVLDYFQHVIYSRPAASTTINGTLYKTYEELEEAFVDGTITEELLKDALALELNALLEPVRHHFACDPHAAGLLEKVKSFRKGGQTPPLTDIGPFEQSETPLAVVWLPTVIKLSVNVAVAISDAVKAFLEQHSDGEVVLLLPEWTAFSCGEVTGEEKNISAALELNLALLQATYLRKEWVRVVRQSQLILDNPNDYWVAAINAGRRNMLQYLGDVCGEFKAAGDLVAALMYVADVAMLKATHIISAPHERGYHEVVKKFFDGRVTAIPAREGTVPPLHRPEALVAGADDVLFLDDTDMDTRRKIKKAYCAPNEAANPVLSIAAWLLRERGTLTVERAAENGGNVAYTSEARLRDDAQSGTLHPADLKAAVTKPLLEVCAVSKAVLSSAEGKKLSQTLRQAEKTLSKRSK
# [8] = target: T4, Tyrosyl-tRNA synthetase, putative (Trypanosoma cruzi (strain CL Brener)); assay: Trypanosoma cruzi tyrosyl tRNA synthetase (TcYRS) SOP; format: functional; conditions: 30 µM
# [9] = target: Chromo domain-containing protein 1 (Saccharomyces cerevisiae (strain ATCC 204508 / S288c) (Baker's yeast)) (UniProt P32657); assay: ScCHD-1 Enzyme Inhibition Assay; format: functional; conditions: 30 µM; also: in the data most compounds retested in dose-response had high values
# Chromo domain-containing protein 1 (Saccharomyces cerevisiae (strain ATCC 204508 / S288c) (Baker's yeast)), sequence (P32657 whole entry, the tested form may be a part): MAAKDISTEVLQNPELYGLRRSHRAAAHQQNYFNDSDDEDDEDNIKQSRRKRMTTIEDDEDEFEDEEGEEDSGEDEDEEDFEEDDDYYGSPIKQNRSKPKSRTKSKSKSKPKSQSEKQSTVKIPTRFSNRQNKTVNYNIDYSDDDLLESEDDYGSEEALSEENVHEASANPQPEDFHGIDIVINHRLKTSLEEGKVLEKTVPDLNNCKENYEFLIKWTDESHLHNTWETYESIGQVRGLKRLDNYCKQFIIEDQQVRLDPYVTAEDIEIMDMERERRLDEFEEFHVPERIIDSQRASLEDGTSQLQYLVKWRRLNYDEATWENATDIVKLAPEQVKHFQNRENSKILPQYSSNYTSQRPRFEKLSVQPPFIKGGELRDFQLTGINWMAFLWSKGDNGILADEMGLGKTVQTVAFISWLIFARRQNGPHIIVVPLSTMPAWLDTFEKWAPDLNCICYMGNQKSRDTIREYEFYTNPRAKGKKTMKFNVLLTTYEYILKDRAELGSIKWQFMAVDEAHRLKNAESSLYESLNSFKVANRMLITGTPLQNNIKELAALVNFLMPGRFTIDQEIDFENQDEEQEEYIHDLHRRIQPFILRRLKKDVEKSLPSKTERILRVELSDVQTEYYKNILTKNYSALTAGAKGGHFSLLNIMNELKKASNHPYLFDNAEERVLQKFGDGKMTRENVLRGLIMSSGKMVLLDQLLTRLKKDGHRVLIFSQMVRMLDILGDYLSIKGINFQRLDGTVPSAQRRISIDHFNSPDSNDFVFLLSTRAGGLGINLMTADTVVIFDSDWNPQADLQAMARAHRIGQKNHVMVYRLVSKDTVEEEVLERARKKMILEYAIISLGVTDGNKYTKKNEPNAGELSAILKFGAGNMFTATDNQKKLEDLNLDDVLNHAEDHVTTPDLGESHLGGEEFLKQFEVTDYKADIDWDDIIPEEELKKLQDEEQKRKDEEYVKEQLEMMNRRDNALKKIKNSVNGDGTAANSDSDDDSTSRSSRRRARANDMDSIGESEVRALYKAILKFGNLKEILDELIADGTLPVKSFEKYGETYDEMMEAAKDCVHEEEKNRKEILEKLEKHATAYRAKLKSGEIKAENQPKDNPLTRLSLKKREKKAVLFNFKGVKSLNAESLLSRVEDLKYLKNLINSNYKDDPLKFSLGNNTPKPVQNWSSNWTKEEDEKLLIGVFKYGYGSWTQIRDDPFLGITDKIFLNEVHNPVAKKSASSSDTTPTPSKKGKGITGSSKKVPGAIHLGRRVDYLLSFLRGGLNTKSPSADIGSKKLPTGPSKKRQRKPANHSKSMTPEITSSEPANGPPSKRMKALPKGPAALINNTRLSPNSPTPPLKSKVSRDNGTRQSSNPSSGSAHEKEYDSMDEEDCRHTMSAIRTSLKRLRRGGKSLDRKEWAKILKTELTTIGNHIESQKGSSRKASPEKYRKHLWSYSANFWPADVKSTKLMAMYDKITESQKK
# Sialic acid-binding Ig-like lectin 9 (Homo sapiens), sequence (Q9Y336 whole entry): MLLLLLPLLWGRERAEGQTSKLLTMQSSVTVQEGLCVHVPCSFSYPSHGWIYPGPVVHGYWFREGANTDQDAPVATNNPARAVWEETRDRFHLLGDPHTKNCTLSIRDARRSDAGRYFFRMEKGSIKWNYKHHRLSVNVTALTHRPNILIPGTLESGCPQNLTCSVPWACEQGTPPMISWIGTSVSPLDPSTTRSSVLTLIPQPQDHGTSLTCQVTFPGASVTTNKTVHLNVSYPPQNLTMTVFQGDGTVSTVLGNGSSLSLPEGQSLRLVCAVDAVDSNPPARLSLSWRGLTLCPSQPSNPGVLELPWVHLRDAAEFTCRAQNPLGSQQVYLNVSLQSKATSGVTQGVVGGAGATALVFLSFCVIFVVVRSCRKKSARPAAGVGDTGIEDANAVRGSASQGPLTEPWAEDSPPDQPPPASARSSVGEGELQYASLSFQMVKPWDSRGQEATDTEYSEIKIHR
# Protein translocase subunit SecA (Escherichia coli (strain K12)), sequence (P10408 whole entry): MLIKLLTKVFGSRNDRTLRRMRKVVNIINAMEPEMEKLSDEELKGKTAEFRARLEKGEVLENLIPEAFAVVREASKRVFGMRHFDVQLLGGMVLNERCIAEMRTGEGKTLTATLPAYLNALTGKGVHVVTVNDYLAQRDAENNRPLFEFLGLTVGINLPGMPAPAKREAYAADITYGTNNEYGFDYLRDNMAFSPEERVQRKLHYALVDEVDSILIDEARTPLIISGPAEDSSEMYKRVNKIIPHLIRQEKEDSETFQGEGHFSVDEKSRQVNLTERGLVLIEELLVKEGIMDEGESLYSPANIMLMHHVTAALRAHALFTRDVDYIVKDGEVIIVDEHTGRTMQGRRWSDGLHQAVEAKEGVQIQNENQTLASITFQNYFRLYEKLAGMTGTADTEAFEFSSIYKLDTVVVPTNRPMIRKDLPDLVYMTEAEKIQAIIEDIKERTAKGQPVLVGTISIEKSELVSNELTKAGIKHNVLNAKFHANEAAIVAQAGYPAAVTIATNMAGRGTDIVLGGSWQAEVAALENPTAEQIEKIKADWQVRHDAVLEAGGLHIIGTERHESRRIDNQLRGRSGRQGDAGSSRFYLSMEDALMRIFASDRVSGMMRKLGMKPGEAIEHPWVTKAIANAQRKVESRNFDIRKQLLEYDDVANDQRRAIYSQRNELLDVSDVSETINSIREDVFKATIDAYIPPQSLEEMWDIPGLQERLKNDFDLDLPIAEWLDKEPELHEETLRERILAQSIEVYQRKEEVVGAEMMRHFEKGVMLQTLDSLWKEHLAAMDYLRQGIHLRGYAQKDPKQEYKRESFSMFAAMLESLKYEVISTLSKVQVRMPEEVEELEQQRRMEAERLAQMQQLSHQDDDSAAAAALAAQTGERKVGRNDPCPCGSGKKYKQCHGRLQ
Compound,Percent Effect [1],Percent Effect [2],Percent Effect [3],Percent Effect [4],Percent Effect (Trypanosoma cruzi),Percent Effect [5],Percent Effect [6],Percent Effect (Homo sapiens),Percent Effect [7],Percent Effect [8],Percent Effect [9]
c1ccc(OCC2CC3(CCN(Cc4ccncc4)CC3)CO2)nc1 (stereo not given),-3.46%,9.33%,6.58%,5.09%,-4.13%,-4.4%,12.2%,-5.36%,2.12%,7.69%,-5.62%
Cc1nc(C2CCN(C(=O)c3cccnc3)CC2)c2sccn12,-1.59%,1.35%,6.93%,4.07%,3.36%,3.48%,7.8%,-15.3%,2.15%,6.49%,-6.97%
FC(F)(F)c1cc(N2CCc3ncnc(NC4CC4)c3CC2)ncn1,-1.41%,13.3%,11.7%,-4.57%,-3.86%,-57.5%,14.4%,10.9%,5.21%,-5%,-8.14%
Cc1nc(C2CCCN(C(=O)c3sccc3C3CC3)C2)no1 (stereo not given),-1.32%,-1.39%,-29%,-2.96%,-0.486%,-0.442%,11.9%,5.93%,0%,0%,-0.247%
COc1ccc(CN2CCCCC2CNC(=O)OC(C)(C)C)cc1F (stereo not given),-3.55%,0%,-2.98%,21.3%,-1.86%,-1.74%,0.0858%,-23.7%,-2.15%,1.24%,-2.09%
CC(=O)N(Cc1noc(C)n1)C1CCN(Cc2cc(C)on2)C1 (stereo not given),-2.56%,18.2%,1.37%,-5.63%,0.0979%,-1.05%,18.5%,12.2%,10.5%,30.6%,-15%
CC(C)c1nc(C2CCCN(C(=O)CCCn3cncn3)C2)no1 (stereo not given),-4.23%,21.6%,-6.76%,9.76%,2.36%,-10.4%,12.1%,-60.1%,8.37%,16.1%,-12.8%
NCC(c1ccccc1)N1CCc2sccc2C1 (stereo not given),-1.09%,7.89%,-9.46%,-3.01%,-3.41%,-5.92%,17.6%,5.62%,8.51%,18.2%,-3.07%
CO[C@H]1CN(C(=O)c2ccc3oc(C)cc3c2)CC[C@@]12CCCO2,-0.467%,1.35%,11.4%,2.79%,0.593%,-0.696%,5.77%,-10.3%,0%,-1.3%,-11.8%
O=C(NCCn1ccc(-c2ccccn2)n1)C1CC1,-1.6%,0%,8.98%,2.65%,-3.85%,5.81%,2.79%,7.05%,3.17%,3.85%,-0.508%
CN(C)C(=O)c1ccc2c(c1)N(C)C(CC(=O)NC(C)(C)CO)CO2 (stereo not given),-8.01%,-4.17%,-3.33%,3.27%,-2.82%,-2.21%,10.7%,-2.49%,-2.1%,-5.13%,0.823%
Cc1nccn1-c1cc(CNC(=O)CCNC(=O)C2CCCC2)ccn1,-5.76%,21.1%,-10%,9.11%,6.63%,-4.68%,5.84%,5.17%,8.37%,23.5%,-6.78%
O=C(CS(=O)(=O)CC1CCCCC1)NC1CCCCNC1=O (stereo not given),-5.08%,2.6%,-1.46%,5.38%,4.49%,-6.05%,-2.7%,-1.34%,0%,9.76%,83.8%
O=C1CN(Cc2nnc(-c3ccc(Br)o3)o2)CCN1,-0.248%,4.17%,-1.21%,-1.55%,0.486%,1.32%,21.2%,-4.7%,7.37%,0%,-3.99%
CCc1nnc2n1CCN(C(=O)c1ccc3nc(C)c(C)nc3c1)C2,-3.88%,1.39%,140%,3.38%,5.34%,-1.32%,20.7%,-6.8%,5.26%,15.4%,-2.97%
O=C(CCc1cccs1)N1CCC(Nc2cccnn2)CC1,-7.51%,-23.7%,-9.73%,4.64%,8.87%,1.8%,9.73%,5.28%,9.36%,23.5%,-11.1%
Cc1cnn(CCC(=O)N2C[C@H]3CC[C@@H]2CN(CC(=O)N(C)C)C3)c1,0.243%,13.5%,-6.36%,7.46%,7.34%,1.91%,17.6%,5.29%,5.82%,17.1%,-2.52%
CCNc1cc2c(nn1)CCN(C(=O)c1ccc(NC3CC3)nc1)C2,-3.24%,0%,-3.65%,11.3%,3.38%,1.15%,2.67%,6.81%,5.39%,9.76%,1.67%
CCNc1cc2c(nn1)CCN(C(=O)c1ccnc(N(C)C)c1)C2,-2.5%,5.26%,-29.5%,4.93%,9.21%,4.98%,5.01%,-24.9%,4.41%,4.88%,-5.51%
CN(C)C(=O)Cc1nc(CN2CCOC(Cn3cccn3)C2)cs1 (stereo not given),1.53%,0%,-0.58%,-0.357%,-1.46%,0%,10.6%,-2.04%,0%,0%,1.28%
